This is a sample that favours compounds with a hit; in the whole collection about 8% have one here.
Cav3 T inh – inhibitors of human Cav3.2 T-type calcium channel; O95180; Cav3.2-expressing cells, Fluo-4 calcium fluorescence FDSS; hits give low values; B-score at 10 µM; actives 4% (n = 100,000);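 active = single-dose well whose peak fluorescence ratio is a statistical outlier from its plate by either plate-standardised score or position-corrected B-score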
Target sequence (O95180 whole entry, looked up): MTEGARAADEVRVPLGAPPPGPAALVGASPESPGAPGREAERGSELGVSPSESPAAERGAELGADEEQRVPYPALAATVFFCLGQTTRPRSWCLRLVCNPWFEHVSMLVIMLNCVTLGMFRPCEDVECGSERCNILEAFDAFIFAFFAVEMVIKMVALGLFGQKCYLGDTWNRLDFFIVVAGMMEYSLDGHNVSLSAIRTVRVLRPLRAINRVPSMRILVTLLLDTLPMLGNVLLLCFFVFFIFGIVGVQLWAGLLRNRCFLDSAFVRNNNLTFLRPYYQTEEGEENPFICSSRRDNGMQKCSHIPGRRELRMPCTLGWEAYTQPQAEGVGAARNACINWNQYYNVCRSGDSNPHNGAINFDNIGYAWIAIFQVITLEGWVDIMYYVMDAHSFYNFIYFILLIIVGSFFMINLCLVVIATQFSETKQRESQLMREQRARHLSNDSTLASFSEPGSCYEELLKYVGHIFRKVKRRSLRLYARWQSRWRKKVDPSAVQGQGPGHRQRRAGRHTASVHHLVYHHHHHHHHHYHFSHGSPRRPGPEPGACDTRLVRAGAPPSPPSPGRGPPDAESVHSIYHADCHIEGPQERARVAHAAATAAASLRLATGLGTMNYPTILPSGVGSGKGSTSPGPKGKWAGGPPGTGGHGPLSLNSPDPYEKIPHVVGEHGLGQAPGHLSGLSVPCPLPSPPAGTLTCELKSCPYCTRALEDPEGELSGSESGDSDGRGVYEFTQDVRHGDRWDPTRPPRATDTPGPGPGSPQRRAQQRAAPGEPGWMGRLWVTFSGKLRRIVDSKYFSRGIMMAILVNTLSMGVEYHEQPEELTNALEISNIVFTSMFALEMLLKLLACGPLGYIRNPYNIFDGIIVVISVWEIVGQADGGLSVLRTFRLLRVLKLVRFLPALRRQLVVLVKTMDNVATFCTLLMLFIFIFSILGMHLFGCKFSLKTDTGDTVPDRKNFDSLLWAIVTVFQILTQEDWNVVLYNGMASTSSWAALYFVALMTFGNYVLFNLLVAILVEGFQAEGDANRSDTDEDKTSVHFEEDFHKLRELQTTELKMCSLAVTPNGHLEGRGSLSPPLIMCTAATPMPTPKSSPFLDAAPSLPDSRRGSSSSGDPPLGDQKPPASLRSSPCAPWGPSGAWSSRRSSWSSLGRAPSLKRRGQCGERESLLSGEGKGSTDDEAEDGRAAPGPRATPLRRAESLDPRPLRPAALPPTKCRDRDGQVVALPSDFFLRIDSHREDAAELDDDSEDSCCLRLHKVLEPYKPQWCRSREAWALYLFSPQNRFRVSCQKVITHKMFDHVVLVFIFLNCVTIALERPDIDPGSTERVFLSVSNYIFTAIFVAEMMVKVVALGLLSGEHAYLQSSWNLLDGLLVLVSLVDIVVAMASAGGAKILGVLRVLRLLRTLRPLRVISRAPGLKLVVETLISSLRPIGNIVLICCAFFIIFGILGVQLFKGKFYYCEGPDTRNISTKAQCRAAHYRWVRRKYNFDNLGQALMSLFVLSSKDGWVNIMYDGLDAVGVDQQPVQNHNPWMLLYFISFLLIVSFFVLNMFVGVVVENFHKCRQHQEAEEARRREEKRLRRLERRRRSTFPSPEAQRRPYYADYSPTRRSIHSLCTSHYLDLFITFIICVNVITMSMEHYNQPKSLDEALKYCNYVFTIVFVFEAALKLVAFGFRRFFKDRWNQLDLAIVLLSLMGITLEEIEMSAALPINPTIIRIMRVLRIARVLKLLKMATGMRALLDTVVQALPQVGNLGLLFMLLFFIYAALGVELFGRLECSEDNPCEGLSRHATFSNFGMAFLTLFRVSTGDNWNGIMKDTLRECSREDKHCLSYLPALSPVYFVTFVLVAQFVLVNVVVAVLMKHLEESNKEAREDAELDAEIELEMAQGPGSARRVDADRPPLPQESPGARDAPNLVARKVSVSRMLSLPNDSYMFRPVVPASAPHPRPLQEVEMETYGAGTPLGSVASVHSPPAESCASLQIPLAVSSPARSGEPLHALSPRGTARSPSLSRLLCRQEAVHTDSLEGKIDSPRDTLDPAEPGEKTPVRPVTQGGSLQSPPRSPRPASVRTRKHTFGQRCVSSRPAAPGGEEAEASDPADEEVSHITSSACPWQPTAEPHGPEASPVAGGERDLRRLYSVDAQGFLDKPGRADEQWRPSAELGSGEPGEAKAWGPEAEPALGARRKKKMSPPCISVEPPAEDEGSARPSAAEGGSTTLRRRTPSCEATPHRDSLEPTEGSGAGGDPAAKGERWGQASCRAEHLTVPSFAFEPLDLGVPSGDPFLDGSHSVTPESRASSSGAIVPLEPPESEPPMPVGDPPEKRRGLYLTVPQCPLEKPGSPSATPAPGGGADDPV
PostGolgi ctrl – growth of the yeast control strain, post-Golgi counter-screen; efflux-deficient yeast background strain, growth absorbance A615, 16 h; inhibition, % at 10 µM; actives 5% (n = 98,000)
PostGolgi yeast – growth inhibition of a yeast mutant, post-Golgi transport screen; inhibition, % at 10 µM; post-Golgi transport phenotypic cell assay; AID 739; actives 0.9% (n = 98,000);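 note: yeast cells grown in 1536-well plates; yeast grown about 18 h at 30C before absorbance read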
Pyk2 oligo antag – Pyk2 (human) oligomerization antagonism | Q293 cells, Pyk2 FERM NanoBiT luminescence; hits give low values | z-score (the deposit names both 25 µM and 10 µM) | actives 0.83% (n = 99,000) | AID 1347419;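 active = Z-score of -3 or lower, scaled per plate to the spread of control and sample wells; inactive = z-score above -3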;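 note: negative z-score means lost luminescence so less FERM oligomerization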
Numbers stand for hits; . = inactive; / = no result shown. Cut-off read from the data, not from the text of the source, unless noted: active = inhibition above about 30%; inactive = the rest.

SMILES	Cav3 T inh	PostGolgi ctrl	PostGolgi yeast	Pyk2 oligo antag
O=C1C2C3C=CC(C3)C2C(=O)N1c1ccncc1 (configuration not stated)	/	.	.	.
CNC(=S)N1N=C(c2ccc(C)cc2)CC1c1ccc(Br)cc1 (configuration not stated)	-6.3	35	.	.
C=CCNc1sc(C(=O)c2ccccc2)c(N)c1-c1nc2ccccc2s1	.	.	.	.
CC(C)CCNC(=O)CN(C(=O)CCC(=O)Nc1ccccn1)c1ccc2c(c1)OCO2	.	.	.	.
CCCCN(CCCC)S(=O)(=O)c1ccc(C(=O)Nc2nnc(COC)o2)cc1	.	.	.	.
COCCNC(=O)c1ccc(C)c(S(=O)(=O)Nc2ccc(C)cc2)c1	.	.	.	.
N#CC(C(=O)C1CCCCC1)c1nc2ccccc2[nH]1 (configuration not stated)	.	47	.	.
O=C1CC2(CON=C2c2ccc(F)cc2)C(=O)N1c1ccc(F)cc1 (configuration not stated)	.	33	.	.
C=CCc1cc(C)ccc1OCC(O)CN1CCN(c2ccccc2)CC1 (configuration not stated)	-4.6	.	.	.

Source: PubChem BioAssay
